The record followed here is PubChem BioAssay (NCATS).

The structures appear in SMILES notation. Inconclusive results are not listed. Calls of active or inactive are those of the source. Unless noted, the call rests on the fitted dose curve; in most records, active means well fitted curve in the direction sought with a large enough effect; inconclusive means small, poorly fitted or top-dose-only effect, or another doubt; inactive means no such curve, though single readings can be large; an effect the other way counts as inactive or inconclusive. Where only a bound is given, the exact number is not on record here.

The target of experiment [1] is Cytochrome P450 3A4 (Homo sapiens) (UniProt P08684). The experiment in a line: qHTS Assay for Inhibitors and Substrates of Cytochrome P450 3A4 (AID 884). Further: nearly all actives have a fitted effect of over 50% in size. Further: potency means the concentration at half of the fitted maximal effect. Conditions: recombinant CYP3A4, Luciferin-PPXE luminescence; series mostly up to 57.1 µM. The method in brief: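 20 nM human CYP3A4 with 25 uM Luciferin-PPXE (at KM) in 200 mM KPO4, preincubated 10 min with compound; NADPH regeneration started a 60 min RT reaction. Luciferin detected by luminescence, normalized to 57 uM ketoconazole as full inhibition.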
Background: In qHTS, concentration-response curves come from the screen itself.

Experiment [2] has the same target. The experiment in a line: qHTS Assay for Activators of Cytochrome P450 3A4 (AID 885). Further: nearly all actives have a fitted effect of over 65% in size. Conditions: recombinant CYP3A4, Luciferin-PPXE luminescence, 60 min; series mostly up to 57.1 µM. The method in brief:
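Steps: enzyme/substrate mix dispensed; compound added, 10 min RT; NADPH regeneration solution added, 60 min RT; luciferin detection buffer stops reaction; 20 min later luminescence measured.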

Experiment [3] addresses Calcium and integrin-binding protein 1 (Homo sapiens) (UniProt Q99828). The experiment in a line: Primary qHTS for Identification of Calcium Integrin Binding Protein 1 (CIB1) Competitor (AID 1508620).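 Further: GST tagged CIB1 binding a fluorescein labelled alphaIIb integrin peptide tracer; top concentration of the series differs between compounds; on the % scale 0 is the no-effect control and ±100 the full control effect.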 Conditions: CIB1-GST / FITC-alphaIIb peptide fluorescence polarization; series mostly up to 114 µM. Put shortly:
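Fluorescence polarization competition: GST-tagged CIB1 (1 uM final) preincubated with compound 15 min at room temperature, then FITC-labelled alphaIIb peptide (100 nM final) added. After 15 min at room temperature, polarization read at Ex 480/Em 540.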

Experiment [4] concerns the target Ubiquitin carboxyl-terminal hydrolase 2 (Homo sapiens) (UniProt O75604). The experiment in a line: qHTS for Inhibitors of Ubiquitin-specific Protease USP2a Using CHOP2 as the Reporter: K484 Substrate (AID 652173).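 Further: cleavage of internally quenched K48 di-ubiquitin substrate measured as rising fluorescence over time; potency means the concentration at half of the fitted maximal effect; nearly all actives have a fitted effect of over 70% in size.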 Conditions: USP2 cleavage of DiUb K48 IQF substrate, fluorescence; series mostly up to 57.5 µM. Put shortly: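 USP2 (dispensed at 5 nM) was pinned with compounds, then DiUb K48 internally quenched fluorescent substrate (dispensed at 100 nM) was added. The buffer was 20 mM Tris pH 8, 2 mM beta-mercaptoethanol and 0.05% CHAPS. Cleavage was read kinetically as rising fluorescence, Ex 525/Em 598.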

Experiment [5] is described as follows: Counterscreen qHTS for small molecule stabilizers of the endoplasmic reticulum resident proteome: GLuc-NoTag assay (AID 1508627). Further: potency means the concentration at half of the fitted maximal effect.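 On activity change, negative = inhibition: 0% = thapsigargin alone and -100% = DMSO vehicle control.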 Conditions: Gaussia luciferase NoTag secretion counterscreen, luminescence, thapsigargin 100 nM for final 4 h; series mostly up to 76.4 µM. Put shortly: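 SH-SY5Y cells stably expressing constitutively secreted GLuc without SERCaMP tag, exposed to compound for 19 hr, then to 100 nM thapsigargin for 4 hr at 37C. Medium luciferase was read by coelenterazine luminescence without lysis.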
On the technique in general: The purpose of a counterscreen is to sort out artefacts and off-target activity.

Experiment [6] is described as follows: Confirmatory qHTS for small molecule stabilizers of the endoplasmic reticulum resident proteome: Secreted ER Calcium Modulated Protein (SERCaMP) assay (AID 1508628). Further: nearly all actives have a fitted effect of over 40% in size. Further: potency means the concentration at half of the fitted maximal effect. Conditions: SERCaMP secreted luciferase ER calcium/proteostasis reporter; series mostly up to 76.3 µM. The method in brief: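 SH-SY5Y cells stably expressing GLuc-SERCaMP, treated 16 h with compound (primary 1.53, 7.67, 38.3 uM; confirmation 11 concentrations, up to 76.6 uM), then 100 nM thapsigargin for 4 h. Secreted Gaussia luciferase in medium read by coelenterazine luminescence.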

Experiment [7] is described as follows: Cell Viability qHTS for small molecule stabilizers of the endoplasmic reticulum resident proteome (AID 1508629).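 Further: compound exposure about 46 h in total before the viability read.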 Further: potency means the concentration at half of the fitted maximal effect. Conditions: cell viability counter-screen, 100 nM thapsigargin for final 4 h.
In experiment [8] the target is Lysosomal acid glucosylceramidase (Homo sapiens) (UniProt P04062). The experiment in a line: Glucocerebrosidase-p2 (AID 348; in the data active means potency below about 10 µM; further: potency means the concentration at half of the fitted maximal effect). Conditions: purified GBA, blue fluorogenic substrate, 40 min. The method in brief:
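Compounds titrated from 0.6 nM upwards against 0.2 nM enzyme in pH 5.9 citric acid/KH2PO4, taurocholate, tween-20; blue fluorogenic substrate 80 uM, 40 min room temperature, stopped and read Ex 365/Em 440 for AC50.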

A short description of experiment [9]: AP1 Signaling Pathway (AID 357; active means well fitted curve in either direction with a large enough effect, not every such curve was filed as active; further: on the % scale 0 is the no-effect control and ±100 the full control effect). Conditions: ME-180 AP-1-bla reporter, EGF-induced, beta-lactamase ratio, 5 h; at 7.69 µM (top of the series) unless noted. The method in brief: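 Read-out was the 460nm/530nm emission ratio (excitation 405nm) after CCF4 loading for 2.5 hours at room temperature. Cells carried an AP-1-driven beta-lactamase reporter, were stimulated with EC50 EGF plus compound for 5 hours, and AC50 values came from titrations.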

The target of experiment [10] is Cytochrome P450 1A2 (Homo sapiens) (UniProt P05177). The experiment in a line: p450-cyp1a2 (AID 410; calls by dose curve;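 further: -100% = full effect of reference inhibitor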). Conditions: recombinant CYP1A2, luciferin-ME demethylation, luminescence; series mostly up to 57 µM. Put shortly:
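Luminescent readout of luciferin formed from Luciferin-ME by human CYP1A2; data normalized against complete inhibition by 57 uM furafylline. Enzyme 20nM, substrate 100uM at Km, 100mM KPO4 buffer, 60 min reaction at room temperature.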

Experiment [11] can be described thus: NFAT Signaling Pathway (AID 444; active means well fitted curve in either direction with a large enough effect, not every such curve was filed as active;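 further: carbachol stimulus at about its EC50 of 1 µM final; on the % scale 0 is the no-effect control and ±100 the full control effect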). Conditions: Jurkat NFAT-bla M1, carbachol, beta-lactamase ratio, 5 h; at 7.69 µM (top of the series) unless noted. Put shortly:
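Jurkat cells with NFAT-driven β-lactamase reporter and co-expressed M1 receptor, stimulated with carbachol (final 1 uM, ~EC50), compound titration, 5 h at 37 °C. CCF4 loaded 1 h at RT; 460/530 nm ratio gave %activity and AC50.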

Experiment [12] can be described thus: Stat Signaling Pathway (AID 446; active means well fitted curve in either direction with a large enough effect, not every such curve was filed as active;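 further: ME-180 cervical cancer cells given 40 pM IL-6 alongside compound; SIE-controlled beta-lactamase reporter measured as 460/530 nm FRET emission ratio; on the % scale 0 is the no-effect control and ±100 the full control effect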). Conditions: ME-180 SIE beta-lactamase reporter, IL-6 stimulated, 5 h; at 7.69 µM (top of the series) unless noted. The method in brief: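 Screening format detects activators and inhibitors alike: ME-180 SIE-bla cells stimulated at 40 pM IL-6 for 5 hrs with compound, then dual-emission beta-lactamase read at 405 nm excitation.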

Experiment [13] deals with Glucocorticoid receptor (Homo sapiens) (UniProt P04150). The experiment in a line: GR-GFP Redistribution (AID 450;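 active means compounds whose dose series gives a full or clear partial fitted curve of increased nuclear translocation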; further: potency means the concentration at half of the fitted maximal effect). Conditions: U2OS GR-GFP nuclear translocation, laser cytometry, 2 h.
For experiment [14] the target is unchanged. The experiment in a line: GR-EFC Redistribution (AID 451; calls by dose curve; further: potency means the concentration at half of the fitted maximal effect). Conditions: CHO-K1 GR-EFC translocation, beta-gal luminescence, 2 h. Put shortly:
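CHO-K1 cells expressing nuclear EA and GR-ED fragments of b-gal; compounds titrated up to 46 uM final, 2 h at 37 C. GR nuclear translocation read as complemented b-gal luminescence after 1 h RT detection.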

Experiment [15] has as its target Mitogen-activated protein kinase 10 (Mus musculus) (UniProt Q61831). The experiment in a line: JNK3 AlphaScreen Assay (AID 530; active means well fitted curve in either direction with a large enough effect, not every such curve was filed as active). Conditions: JNK3 lysate, c-Jun phosphorylation; series mostly up to 57.1 µM. The method in brief:
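Pre-activated (IL-1β/TNFα) JNK3 in HepG2 lysates phosphorylates biotin-GST-cJun(1-79), 10 uM ATP; anti-phospho-cJun(Ser73) AlphaScreen read at room temperature, pH 7.6 Tris buffer. Compounds pre-incubated 15 min as titrations.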
In general terms: In Alpha technology, singlet oxygen from a donor bead excites a nearby acceptor bead.

Experiment [16] deals with 3',5'-cyclic-AMP phosphodiesterase 4B (Homo sapiens) (UniProt Q07343). The experiment in a line: qHTS Assay for Inhibitors of PDE-IV (AID 607; active means well fitted activation curve with a large enough effect in the main read-out, with a control signal flat, not every such curve was filed as active; further: % of control where 0% means no effect). Conditions: HEK293 ACTOne CNG channel cells, membrane potential fluorescence; series mostly up to 22.9 µM. The method in brief: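 The readout is membrane depolarisation from a cAMP-sensing CNG channel, detected with a potential dye at ex 535/em 590. Cells were HEK293-derived (endogenous PDE-IV) at 1000 cells/well, titrated up to 22.9 uM final.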

A short description of experiment [17]: qHTS Assay for Lipid Storage Modulators (AID 1519; calls by dose curve). Conditions: Drosophila S3 cells, BODIPY lipid droplet/cell ratio, laser cytometry, cells loaded with oleic acid. The method in brief: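 Cells seeded at 5,000 per well were treated with compounds over a concentration series and loaded with oleic acid (400 uM, as added). Lipid droplet fluorescence (488 nm excitation, 500-530 nm channel) was read by laser-scanning cytometry and normalized to 20 uM Triacsin C.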

The target in experiment [18] is Dual specificity protein kinase CLK4 (Homo sapiens) (UniProt Q9HAZ1). The experiment in a line: qHTS Assay for Inhibitors of CDC-like Kinase 4 (Kinase-Glo Assay) (AID 1770). Further: on the % scale 0 is the no-effect control and ±100 the full control effect; nearly all actives have a fitted effect of over 65% in size. Conditions: recombinant Clk4, Kinase-Glo ATP depletion luminescence; series mostly up to 66.7 µM. Put shortly: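 Substrate mix (RS peptide 100 uM, ATP 1 uM) dispensed, compound pinned in, then Clk4 added to 25 nM final. Incubated 4.5 h at RT; Kinase-Glo reagent added, luminescence read after 5 min.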

For experiment [19] the target is unchanged. The experiment in a line: qHTS Assay for Inhibitors of CDC-like Kinase 4 (ADP-Glo Assay) (AID 1771). Further: on the % scale 0 is the no-effect control and ±100 the full control effect; nearly all actives have a fitted effect of over 70% in size. Conditions: recombinant CLK4, ADP-Glo luminescence; series mostly up to 80 µM. The method in brief:
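Luminescence from ADP-Glo reports ADP produced by 25 nM Clk4 acting on 100 uM RS repeat peptide with 1 uM ATP over 1 hr at room temperature; residual ATP is depleted before ADP is converted to ATP for detection.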

Experiment [20] shares this target. The experiment in a line: qHTS Assay for Inhibitors of CDC-like Kinase 4 (ADP-FP Assay) (AID 1795).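 Further: recombinant human CLK4 phosphorylating RS repeat peptide at 1 µM ATP; on the % scale 0 is the no-effect control and ±100 the full control effect; nearly all actives have a fitted effect of over 60% in size.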 Conditions: Transcreener ADP fluorescence polarization; series mostly up to 50 µM. The method in brief:
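Clk4 6.25 nM; RS peptide 100 uM; ATP 1 uM; 25 mM Tris pH 7.5, 10 mM MgCl2; 1 h reaction. ADP detected via antibody/orange tracer FP displacement; TG003 positive control.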

Experiment [21] concerns the target Ubiquitin carboxyl-terminal hydrolase 1 (Homo sapiens) (UniProt O94782). The experiment in a line: Inhibitors of USP1/UAF1: Pilot qHTS (AID 504865).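 Further: rhodamine fluorescence freed from ubiquitin-rhodamine substrate followed over time; top concentration of the series differs between compounds; on the % scale 0 is the no-effect control and ±100 the full control effect; nearly all actives have a fitted effect of over 35% in size.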 Conditions: purified USP1/UAF1, Ub-rhodamine cleavage fluorescence; series mostly up to 54.9 µM. Put shortly:
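In 50mM HEPES pH 7.8 containing 0.5mM EDTA, 1mM TCEP, 0.1 mg/ml BSA and 0.01% Tween-20, 1nM USP1/UAF1 is exposed to compound for 15 min, then Ub-Rho (150nM final) is added and fluorescence is read over time.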

Dual specificity protein kinase CLK4 (Homo sapiens), sequence (Q9HAZ1 whole entry, looked up): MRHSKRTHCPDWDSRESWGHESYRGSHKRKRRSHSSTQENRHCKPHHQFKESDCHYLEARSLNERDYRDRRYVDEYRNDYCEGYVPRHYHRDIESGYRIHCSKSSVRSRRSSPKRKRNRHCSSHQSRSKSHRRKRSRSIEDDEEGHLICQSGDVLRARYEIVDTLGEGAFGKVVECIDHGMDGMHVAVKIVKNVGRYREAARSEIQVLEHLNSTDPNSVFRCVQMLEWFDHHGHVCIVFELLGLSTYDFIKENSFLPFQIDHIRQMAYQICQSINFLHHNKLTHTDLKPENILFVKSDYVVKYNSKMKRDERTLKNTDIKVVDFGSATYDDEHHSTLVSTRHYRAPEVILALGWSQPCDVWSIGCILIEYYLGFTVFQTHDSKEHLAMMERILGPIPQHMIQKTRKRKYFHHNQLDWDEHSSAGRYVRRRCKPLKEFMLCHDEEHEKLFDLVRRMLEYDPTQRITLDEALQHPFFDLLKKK
Cytochrome P450 3A4 (Homo sapiens), sequence (P08684 whole entry, looked up): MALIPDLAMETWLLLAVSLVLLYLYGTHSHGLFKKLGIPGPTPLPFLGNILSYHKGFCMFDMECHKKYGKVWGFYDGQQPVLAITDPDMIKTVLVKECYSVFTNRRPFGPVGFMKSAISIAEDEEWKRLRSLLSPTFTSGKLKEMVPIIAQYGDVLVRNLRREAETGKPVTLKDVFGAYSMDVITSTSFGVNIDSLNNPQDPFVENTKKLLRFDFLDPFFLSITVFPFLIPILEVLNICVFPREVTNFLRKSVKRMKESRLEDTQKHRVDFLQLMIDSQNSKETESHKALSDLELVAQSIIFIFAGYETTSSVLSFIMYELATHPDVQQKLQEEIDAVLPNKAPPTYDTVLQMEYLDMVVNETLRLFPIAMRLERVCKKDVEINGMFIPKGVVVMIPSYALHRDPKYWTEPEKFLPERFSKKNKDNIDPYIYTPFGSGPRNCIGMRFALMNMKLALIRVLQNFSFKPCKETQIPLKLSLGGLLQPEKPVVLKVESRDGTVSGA
Calcium and integrin-binding protein 1 (Homo sapiens), sequence (Q99828 whole entry, looked up): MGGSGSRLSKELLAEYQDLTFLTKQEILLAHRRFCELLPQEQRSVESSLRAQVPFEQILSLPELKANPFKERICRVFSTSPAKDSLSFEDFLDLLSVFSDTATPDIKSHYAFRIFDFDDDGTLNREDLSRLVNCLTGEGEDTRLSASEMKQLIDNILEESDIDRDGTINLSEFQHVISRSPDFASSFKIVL
Glucocorticoid receptor (Homo sapiens), sequence (P04150 whole entry, looked up): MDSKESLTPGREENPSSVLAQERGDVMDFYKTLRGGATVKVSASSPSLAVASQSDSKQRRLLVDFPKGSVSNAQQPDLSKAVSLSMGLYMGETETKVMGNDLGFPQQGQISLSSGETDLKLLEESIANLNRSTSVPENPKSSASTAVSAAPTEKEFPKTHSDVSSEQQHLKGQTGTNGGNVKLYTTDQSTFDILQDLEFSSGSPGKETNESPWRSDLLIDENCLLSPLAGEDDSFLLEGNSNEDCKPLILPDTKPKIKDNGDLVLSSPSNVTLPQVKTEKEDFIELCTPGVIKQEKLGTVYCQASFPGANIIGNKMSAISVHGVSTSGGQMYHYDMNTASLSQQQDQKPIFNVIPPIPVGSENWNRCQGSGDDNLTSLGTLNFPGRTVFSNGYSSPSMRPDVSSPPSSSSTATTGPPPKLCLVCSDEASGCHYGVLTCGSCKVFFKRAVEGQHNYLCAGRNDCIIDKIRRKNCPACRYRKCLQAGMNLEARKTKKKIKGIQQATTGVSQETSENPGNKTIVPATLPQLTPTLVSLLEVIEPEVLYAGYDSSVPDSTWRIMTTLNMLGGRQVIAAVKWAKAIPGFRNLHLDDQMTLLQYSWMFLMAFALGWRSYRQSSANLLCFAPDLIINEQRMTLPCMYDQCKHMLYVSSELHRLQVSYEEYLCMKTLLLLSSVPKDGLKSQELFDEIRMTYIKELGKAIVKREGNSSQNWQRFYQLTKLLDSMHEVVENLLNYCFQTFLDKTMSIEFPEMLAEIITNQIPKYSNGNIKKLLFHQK
Ubiquitin carboxyl-terminal hydrolase 1 (Homo sapiens), sequence (O94782 whole entry, looked up): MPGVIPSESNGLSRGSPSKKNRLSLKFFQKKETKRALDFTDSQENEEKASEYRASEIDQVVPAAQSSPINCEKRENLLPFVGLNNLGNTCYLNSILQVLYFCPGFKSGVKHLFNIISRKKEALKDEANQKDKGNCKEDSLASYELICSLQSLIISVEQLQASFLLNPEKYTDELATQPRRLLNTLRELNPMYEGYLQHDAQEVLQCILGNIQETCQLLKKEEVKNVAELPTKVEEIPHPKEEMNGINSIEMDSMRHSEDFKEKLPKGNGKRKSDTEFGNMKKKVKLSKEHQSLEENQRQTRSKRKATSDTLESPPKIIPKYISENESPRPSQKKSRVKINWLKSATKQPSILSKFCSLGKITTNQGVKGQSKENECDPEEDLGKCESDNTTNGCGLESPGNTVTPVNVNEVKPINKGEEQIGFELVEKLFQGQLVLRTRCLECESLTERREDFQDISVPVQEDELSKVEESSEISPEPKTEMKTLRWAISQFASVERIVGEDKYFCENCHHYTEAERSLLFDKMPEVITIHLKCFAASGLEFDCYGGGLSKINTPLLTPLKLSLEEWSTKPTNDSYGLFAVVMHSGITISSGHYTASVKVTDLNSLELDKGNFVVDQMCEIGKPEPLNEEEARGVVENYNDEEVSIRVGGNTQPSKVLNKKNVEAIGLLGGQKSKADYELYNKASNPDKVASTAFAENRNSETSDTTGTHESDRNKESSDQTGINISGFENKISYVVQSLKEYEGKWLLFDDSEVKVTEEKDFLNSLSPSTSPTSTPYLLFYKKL
3',5'-cyclic-AMP phosphodiesterase 4B (Homo sapiens), sequence (Q07343 whole entry, looked up): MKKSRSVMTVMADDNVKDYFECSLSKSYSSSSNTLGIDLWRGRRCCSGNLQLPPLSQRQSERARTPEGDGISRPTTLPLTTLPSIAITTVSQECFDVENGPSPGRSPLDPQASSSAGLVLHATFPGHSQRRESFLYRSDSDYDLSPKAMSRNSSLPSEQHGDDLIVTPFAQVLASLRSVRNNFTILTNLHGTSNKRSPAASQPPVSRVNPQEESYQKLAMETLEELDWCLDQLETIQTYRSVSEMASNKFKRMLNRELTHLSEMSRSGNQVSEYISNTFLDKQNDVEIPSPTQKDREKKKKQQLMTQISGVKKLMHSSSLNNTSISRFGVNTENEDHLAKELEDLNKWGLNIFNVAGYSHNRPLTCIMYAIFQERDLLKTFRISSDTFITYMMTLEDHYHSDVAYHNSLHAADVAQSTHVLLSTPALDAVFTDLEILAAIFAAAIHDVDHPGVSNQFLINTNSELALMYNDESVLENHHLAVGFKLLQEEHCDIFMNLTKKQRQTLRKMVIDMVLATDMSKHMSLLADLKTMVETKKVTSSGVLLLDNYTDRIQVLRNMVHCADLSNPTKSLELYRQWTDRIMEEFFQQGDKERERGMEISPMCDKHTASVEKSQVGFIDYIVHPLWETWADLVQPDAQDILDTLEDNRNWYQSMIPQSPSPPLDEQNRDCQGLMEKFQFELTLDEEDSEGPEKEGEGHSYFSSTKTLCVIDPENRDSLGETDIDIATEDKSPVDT
Ubiquitin carboxyl-terminal hydrolase 2 (Homo sapiens), sequence (O75604 whole entry, looked up): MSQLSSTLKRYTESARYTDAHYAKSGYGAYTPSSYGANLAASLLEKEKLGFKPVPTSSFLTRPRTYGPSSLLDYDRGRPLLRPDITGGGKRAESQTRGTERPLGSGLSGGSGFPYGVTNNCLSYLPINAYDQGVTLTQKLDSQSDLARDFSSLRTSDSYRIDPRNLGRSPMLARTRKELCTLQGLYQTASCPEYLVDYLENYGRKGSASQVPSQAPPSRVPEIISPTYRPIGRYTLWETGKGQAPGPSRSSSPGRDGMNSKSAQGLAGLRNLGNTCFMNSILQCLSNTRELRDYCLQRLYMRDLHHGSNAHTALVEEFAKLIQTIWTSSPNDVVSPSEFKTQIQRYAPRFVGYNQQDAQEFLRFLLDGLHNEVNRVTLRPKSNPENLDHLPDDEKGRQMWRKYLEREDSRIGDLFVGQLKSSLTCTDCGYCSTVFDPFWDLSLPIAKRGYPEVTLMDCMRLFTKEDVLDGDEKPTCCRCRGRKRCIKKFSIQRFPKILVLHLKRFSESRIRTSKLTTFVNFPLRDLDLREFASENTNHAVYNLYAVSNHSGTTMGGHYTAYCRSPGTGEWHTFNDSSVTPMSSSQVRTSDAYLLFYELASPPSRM
Lysosomal acid glucosylceramidase (Homo sapiens), sequence (P04062 whole entry, looked up): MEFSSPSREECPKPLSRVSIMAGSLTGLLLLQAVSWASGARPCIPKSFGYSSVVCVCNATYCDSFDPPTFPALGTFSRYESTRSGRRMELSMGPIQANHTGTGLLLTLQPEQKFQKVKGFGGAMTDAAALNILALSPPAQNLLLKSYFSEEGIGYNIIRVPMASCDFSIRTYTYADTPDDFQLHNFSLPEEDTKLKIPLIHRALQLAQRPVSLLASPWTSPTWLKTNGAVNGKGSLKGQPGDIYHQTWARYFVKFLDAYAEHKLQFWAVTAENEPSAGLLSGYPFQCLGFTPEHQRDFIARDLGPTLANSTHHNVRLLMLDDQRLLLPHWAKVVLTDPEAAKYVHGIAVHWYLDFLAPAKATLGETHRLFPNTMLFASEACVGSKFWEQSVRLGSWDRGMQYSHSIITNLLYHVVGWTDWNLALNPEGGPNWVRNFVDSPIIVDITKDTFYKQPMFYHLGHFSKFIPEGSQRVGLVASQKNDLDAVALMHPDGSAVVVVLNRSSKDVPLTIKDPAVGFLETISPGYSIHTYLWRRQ

For `Cc1nc(NCc2ccccc2)c2nc(-c3ccccc3)n(CCN3CCOCC3)c2n1`, the Potency in experiment [1] is 0.631 µM (active). Further, the Potency result in experiment [2] and in experiment [3] was “inactive” each time.

Regarding `Cc1nc(NC2CCCCC2)c2nc(-c3ccccc3)n(CC3CCN(C)CC3)c2n1`, the Potency entry in experiment [1] and in experiment [3] was “inactive” throughout.

As for `Cc1ccc(S(=O)(=O)Nc2cccnc2C(=O)Nc2nc(-c3ccccc3)cs2)cc1`, in experiment [4], the Potency is 1.37 µM (active). Also, the Potency result in experiment [3] was “inactive”.

On to `O=C(O)/C=C/C(=O)Nc1ccc(OC(F)(F)Cl)cc1`, for which the Potency result in experiment [5] and in experiment [6] was “inactive” each time. The max response in [7] was 5.17% (inactive).

Turning to `CC(=O)N[C@H]1C(O[C@@H]2O[C@H](C[C@@H](O)[C@H]3O[C@@H](N4CCC(=O)NC4=O)[C@H](O)[C@@H]3O)[C@H](O)[C@H](O)[C@H]2NC(=O)/C=C/CCCCCCCCCCC(C)C)OC(CO)[C@@H](O)[C@@H]1O` (some centres not stated), the Potency in experiment [5] is 35.5 µM (active); in [6] it was 0.562 µM (active); in [7], 0.398 µM (active).

Regarding `Cc1nc2cnc(N3CCN(C)CC3)nc2n(Cc2ccc(F)cc2)c1=O`, the Potency is > 11.4 µM (inactive) in [8], > 9.22 µM (inactive) in experiment [13] and > 46 µM (inactive) in [14]. Further, the activity change, negative = inhibition is 1.11% (inactive) in [9], -12.3% (inactive) in experiment [11] and 3.55% (inactive) in experiment [17] (at 57.5 µM (top of the series)). Further, the Potency result in experiment [10], in experiment [16], in [2], in [18], in [19] and in experiment [20] was “inactive” throughout. For the same molecule, the Potency result in experiment [21], in experiment [5] and in experiment [6] was “inactive” throughout. Further, the activity, negative = inhibition in experiment [12] is -4.86% (inactive). Also, the result in [15] was inactive. Besides, the max response is -0.123% in experiment [17] (measured here: cell count channel max response) and 1.24% in [17] (measured here: lipid channel max response).
